From PubChem BioAssay (NCI)
About 83,000 compounds went through this panel and 20% of them were active in at least one assay; those are over-represented in the sample as a whole.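 The test compound was applied at a single concentration to cells in 96-well plates for 48 hours, and percent growth was recorded.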 A number with no mark means an inactive call. Activity calls are given as the source filed them. Rule for the calls: active = growth percent below 10; inactive = the rest.

Key:
Experiment in all cases: NCI-60 one-dose screen, 48 h (100 = growth as untreated, 0 = no growth, -100 = all killed)
Details in all cases: 10 µM unless noted
HCT-15 colon = system: HCT-15 colon
HT29 colon = system: HT29 colon
SNB-75 CNS = system: SNB-75 CNS
SNB-19 CNS = system: SNB-19 CNS
U251 CNS = system: U251 CNS
PC-3 prostate = system: PC-3 prostate
SK-MEL-5 melanoma = system: SK-MEL-5 melanoma
UACC-62 melanoma = system: UACC-62 melanoma
SK-MEL-28 melanoma = system: SK-MEL-28 melanoma
SK-MEL-2 melanoma = system: SK-MEL-2 melanoma
EKVX NSCLC = system: EKVX NSCLC
UO-31 renal = system: UO-31 renal
TK-10 renal = system: TK-10 renal
ACHN renal = system: ACHN renal
CAKI-1 renal = system: CAKI-1 renal
A498 renal = system: A498 renal
CCRF-CEM leukemia = system: CCRF-CEM leukemia
MOLT-4 leukemia = system: MOLT-4 leukemia
SN12C renal = system: SN12C renal
LOX IMVI melanoma = system: LOX IMVI melanoma

Row | SMILES | growth (HCT-15 colon) | growth (HT29 colon) | growth (SNB-75 CNS) | growth (SNB-19 CNS) | growth (U251 CNS) | growth (PC-3 prostate) | growth (SK-MEL-5 melanoma) | growth (UACC-62 melanoma) | growth (SK-MEL-28 melanoma) | growth (SK-MEL-2 melanoma) | growth (EKVX NSCLC) | growth (UO-31 renal) | growth (TK-10 renal) | growth (ACHN renal) | growth (CAKI-1 renal) | growth (A498 renal) | growth (CCRF-CEM leukemia) | growth (MOLT-4 leukemia) | growth (SN12C renal) | growth (LOX IMVI melanoma)
1 | CC(=O)c1c(C)[nH]c(-c2nc3ccc(N4CCN(C)CC4)cc3[nH]2)c1-c1ccc(N(C)C)cc1 | 4.03% (active) | 9.08% (active) | -9.22% (active) | 42.4% | 51% | 42% | 2.25% (active) | 21.1% | 45.8% | 64.3% | 34.5% | 7.2% (active) | -6.31% (active) | 19.8% | 10.3% | 6.38% (active) | 36.3% | 45.5% |  | 
2 | COc1ccc2c(c1)C/C(=C\c1cc(-c3ccc4c(c3)OCO4)n[nH]1)C2=O | 90.3% | 127% | 55.1% | 92.5% | 94.8% | 71.6% | 88.5% | 90.3% | 104% | 128% |  | 75.1% | 162% | 82.8% | 90.3% | 85.5% |  |  | 95.2% | 
3 | COc1ccc2c(c1)C/C(=C\c1cc(-c3cc(OC)c(OC)c(OC)c3)n[nH]1)C2=O | 91.1% | 89.3% | 78.4% | 91.9% | 92.3% | 56% | 75.5% | 88.1% | 99.3% | 94.7% |  | 76.6% | 111% | 81.7% | 84.3% | 87.4% |  |  | 92.8% | 
4 | COc1cc(-c2cc3ncccc3c3[nH]c(=O)c4cccnc4c23)cc(OC)c1OC | 30.6% | 8% (active) | -3.35% (active) | 53.7% | 16.8% | 13.2% | -5.2% (active) |  | 68.2% | 44.6% | 33.2% | 36.2% | 52.2% | 46.7% | 28.4% | -18.1% (active) | 13.1% | 31.6% | 42.7% | 42.5%
5 | O=c1c2sc3ncc(Br)cc3c2ncn1-c1cccc(Cl)c1 | 88.5% | 71.5% | 16.4% | 89.5% | 33.4% | 81.9% | 76.2% | 80.3% | 78% | 96.3% |  | 52.1% | 73.6% | 28% | 98.8% | 71.7% |  |  | 64.5% | 
6 | COc1ccc(/C=C/C(=O)c2ccc([N+](=O)[O-])cc2)cc1 | 104% | 95.3% | 104% | 96.9% | 97.5% | 92% | 105% | 88% | 112% | 98.9% | 128% |  | 101% | 108% | 123% | 107% | 85.3% | 86.3% |  | 
7 | Cc1nn(-c2ccc(Br)cc2)c2nc3[nH]c(=O)[nH]c(=O)c3nc12 | 104% | 101% | 74.6% | 104% | 101% | 111% | 100% | 102% | 91.2% | 111% |  |  | 144% | 106% | 92.2% | 84.3% | 118% | 116% | 109% | 
8 | N#C/C(=C\c1ccc(-c2ccccc2)o1)c1nc(-c2ccco2)cs1 | 47.6% | 99.8% | 91.9% | 94.1% | 98.3% | 77.8% | 73.5% | 77.9% | 105% | 106% | 37.3% | 55.2% | 55.8% | 93.4% | 85.2% | 125% | 95.9% | 98.7% |  | 
9 | Nc1nc2c(c(=O)[nH]1)C(c1ccc3c(c1)OCO3)C=C(C(=O)O)N2 (centres undefined) | 111% | 108% | 85.6% | 104% | 101% | 113% | 102% | 116% | 96.2% | 116% |  | 102% | 117% | 111% | 97.1% | 94.7% | 126% | 106% | 113% | 
10 | COC(=O)[C@]12CC[C@@H](C)[C@H](C)[C@@H]1C1=CC[C@@H]3[C@@]4(C)C[C@@H](OC(C)=O)[C@H](O)[C@@](C)(COC(C)=O)[C@@H]4[C@H](O)C[C@@]3(C)[C@]1(C)CC2 | -79.4% (active) | -84.1% (active) | -81.1% (active) | -82.6% (active) | -94.2% (active) | -95.1% (active) | -99.9% (active) |  | -88.3% (active) | -73.6% (active) | -88.8% (active) | -81.6% (active) | -86.5% (active) | -91.9% (active) | -88.2% (active) | -94.4% (active) | -54.3% (active) | -34.3% (active) | -69.9% (active) | -100% (active)
